Compounds without any hit were thinned out: in the full panel of roughly 79,000, 15% have a hit. Active and inactive are the calls of the source. Cut-off read from the data, not from the text of the source: active = growth inhibition above about 70%; inactive = the rest.
Key:
[1] = NCI Yeast Anticancer Drug Screen. Data for the rad50EPP+ strain (AID 151);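 note: 0% = growth of vehicle-treated control cultures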; details: S. cerevisiae rad50 mutant strain, hits give high values
Outline: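 Growth inhibition read against vehicle controls in rad50EPP+ yeast, a strain altered in DNA damage repair, after compound exposure.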

[2] = NCI Yeast Anticancer Drug Screen. Data for the rad50 strain (AID 155);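 note: 0% = growth of vehicle-only cultures of the same strain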; details: S. cerevisiae rad50 strain growth inhibition, hits give high values
Outline: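 Genetically altered yeast (DNA repair pathway); compound treatment; growth inhibition vs vehicle ctrl.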

[3] = NCI Yeast Anticancer Drug Screen. Data for the mec2-1 strain (AID 157); details: S. cerevisiae mec2-1 strain, hits give high values
Outline: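 Yeast mec2-1 mutant treated with compound. Readout: growth inhibition vs vehicle controls.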

[4] = NCI Yeast Anticancer Drug Screen. Data for the sgs1 mgt1 strain (AID 161);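 note: 0% = growth of cultures given vehicle only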; details: S. cerevisiae sgs1 mgt1 strain, hits give high values
Outline: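 Inhibition of yeast growth, normalised to vehicle-treated controls, is reported for a strain bearing genetic alterations in DNA damage repair.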

[5] = NCI Yeast Anticancer Drug Screen. Data for the CLN2oe strain (AID 163);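 note: 0% = growth of vehicle-only control cultures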; details: S. cerevisiae CLN2oe strain, hits give high values
Outline: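 Read-out: yeast growth inhibition, expressed relative to vehicle-only controls. The strain bears an engineered cell-cycle alteration.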

[6] = NCI Yeast Anticancer Drug Screen. Data for the cln2 rad14 strain (AID 165);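 note: 0% = growth equal to vehicle treated cultures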; details: S. cerevisiae cln2 rad14 strain, hits give high values
Outline: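 cln2 rad14 yeast strain; compound exposure; growth inhibition read vs vehicle controls.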

[7] = NCI Yeast Anticancer Drug Screen. Data for the bub3 strain (AID 167); details: S. cerevisiae bub3 mutant strain, hits give high values
Outline: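 Yeast carrying a defined mutation is treated with each compound, and growth is compared with that of vehicle-exposed cells to give inhibition.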

[8] = NCI Yeast Anticancer Drug Screen. Data for the wt2 strain (AID 169);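 note: 0% = growth of vehicle-treated yeast cultures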; details: S. cerevisiae wt2 strain growth inhibition, hits give high values
Outline: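 Read-out: growth inhibition versus vehicle-treated control cultures after compound exposure of the yeast strain.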

[9] = NCI Yeast Anticancer Drug Screen. Data for the mlh1 strain (AID 171);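 note: 0% = growth of vehicle-treated control cultures of the same strain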; details: S. cerevisiae mlh1 strain growth inhibition, hits give high values
Outline: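 Read-out: growth inhibition versus vehicle controls. Strain: engineered yeast with a defined DNA repair or cell cycle defect, compound-treated.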

[10] = NCI Yeast Anticancer Drug Screen. Data for the sgs1 strain (AID 173);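 note: 0% = growth of vehicle-only control cultures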; details: S. cerevisiae sgs1 mutant, hits give high values
Outline: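 Read-out: yeast growth inhibition relative to vehicle controls, following compound exposure of a strain with a defined DNA repair/cell cycle alteration.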

[11] = NCI Yeast Anticancer Drug Screen. Data for the mlh1 rad18 strain (AID 175); details: S. cerevisiae mlh1 rad18 strain growth inhibition, hits give high values
Outline: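 Yeast w/ defined DNA-repair lesions; compound exposure; growth vs vehicle controls → % inhibition.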

[12] = NCI Yeast Anticancer Drug Screen. Data for the rad18 strain (AID 177); details: S. cerevisiae rad18 mutant growth inhibition, hits give high values
Outline: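 Readout: growth inhibition vs vehicle controls. Cells: genetically altered yeast strain, DNA repair defect.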

[13] = at 5.0 µM (retest, dose inferred, filed as 0.5)
[14] = at 50.0 µM (retest, dose inferred, filed as 5.0)

Measured: growth inhibition

Cc1[nH]nc(C(F)(F)F)c1N=NN(C)C
inactive: [1]; at 1.2 µM 3% | [1]; at 3.7 µM 35% | [2]; at 1.2 µM 10% | [2]; at 3.7 µM 51% | [3]; at 1.2 µM 2% | [3]; at 3.7 µM 32% | [3]; at 11.0 µM 61% | [4]; at 50.0 µM 45% | [5]; at 1.2 µM -1% | [5]; at 3.7 µM 8% | [5]; at 11.0 µM 51% | [7]; at 1.2 µM -10% | [7]; at 3.7 µM -8% | [7]; [13] 30% | [7]; at 11.0 µM 45% | [8]; at 1.2 µM -1% | [8]; at 3.7 µM 49% | [8]; at 11.0 µM 51% | [9]; at 1.2 µM 4% | [9]; at 3.7 µM 48% | [9]; at 11.0 µM 52% | [10]; at 1.2 µM 12% | [10]; at 3.7 µM 48% | [11]; [13] 25% | [12]; at 1.2 µM 10% | [12]; at 3.7 µM 47%
active: [1]; at 11.0 µM 73% | [1]; at 33.0 µM 96% | [1]; at 100.0 µM 98% | [2]; [13] 91% | [2]; at 11.0 µM 87% | [2]; at 33.0 µM 99% | [2]; [14] 97% | [2]; at 50.0 µM 99.3% | [2]; at 100.0 µM 98% | [3]; [13] 96% | [3]; at 33.0 µM 99% | [3]; [14] 99% | [3]; at 50.0 µM 99.7% | [3]; at 100.0 µM 98% | [4]; [13] 78% | [4]; [14] 98% | [5]; at 33.0 µM 99% | [5]; at 100.0 µM 99% | [6]; [13] 81% | [6]; [14] 99% | [6]; at 50.0 µM 99.1% | [7]; at 33.0 µM 98% | [7]; [14] 98% | [7]; at 50.0 µM 99.5% | [7]; at 100.0 µM 98% | [8]; at 33.0 µM 99% | [8]; at 100.0 µM 99% | [9]; at 33.0 µM 99% | [9]; at 100.0 µM 99% | [10]; at 11.0 µM 75% | [10]; at 33.0 µM 99% | [10]; at 100.0 µM 99% | [11]; [14] 98% | [11]; at 50.0 µM 91.1% | [12]; at 11.0 µM 79% | [12]; at 33.0 µM 99% | [12]; at 100.0 µM 99%

From PubChem BioAssay (NCI)
